Measured values as given in PubChem BioAssay (NCATS).
Inconclusive results are not listed. The source made the active and inactive calls. Calls come from the whole dose curve; as a rule, active = well fitted cell-killing curve with a large enough effect; inconclusive = small, poorly fitted or top-dose-only effect, or effect the other way; inactive = no such curve, though single readings can be large or run the other way.

Assays:
[1] = Viability qHTS for spleen associated tyrosine kinase inhibitor (SYKi) naive MV4-11 cells (AID 1963823); note: nearly all actives have a fitted effect of over 40% in size
Summary of the method: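 SYKi-naive MV4-11 AML cells, 500 per well, were exposed to library compounds for 72 hr at 37 C, 5% CO2. Viability was then read by CellTiter-Glo luminescence after 10 min at room temperature.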

[2] = Viability qHTS for spleen associated tyrosine kinase inhibitor (SYKi) drug resistant MV4-11 cells (AID 1963824); note: nearly all actives have a fitted effect of over 35% in size
Summary of the method: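 CellTiter-Glo luminescence, read 10 min after reagent addition, reports viability after a 72 hr compound exposure. Cells are an MV4-11 line made resistant to SYK inhibition, seeded at 500 per well onto compound-containing plates.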
Potency is the fitted concentration of half-maximal effect.

SMILES	Potency [1]	Potency [2]	viability (% of control) [1]	viability, % of control [2]
COc1c(O[C@@H]2O[C@H](CO)[C@@H](O)[C@H](O)[C@H]2O)c(CCC(=O)O)cc2ccoc12	inactive	inactive	–	–
O=C1OC(/C=C/c2ccccc2)=NC/1=C\c1cccnc1	inactive	inactive	–	–
COc1cc2c(cc1NS(=O)(=O)c1ccc(Br)cc1C)n(C)c(=O)n2C	2310 nM (active)	2310 nM (active)	–	–
C=C(C)C(=O)OC1[C@@H]2C(=C)C(=O)O[C@@H]2C[C@@H](C)[C@@H]2C=CC(=O)[C@@]12C (some centres not stated)	2270 nM (active)	2860 nM (active)	–	–
COC1CC(OC2CCC3(C)C(=CCC4C3C(OC(C)=O)C(OC(=O)/C=C/c3ccccc3)C3(C)C(C(C)O)CCC43O)C2)OC(C)C1OC1CC(OC)C(OC2OC(C)C(OC3OC(CO)C(O)C(O)C3O)C(OC)C2O)C(C)O1 (configuration not stated)	–	–	69.8% [at 9.25 µM] (inactive)	71.5% [at 9.25 µM] (inactive)
Cc1ccc(C(=O)Nc2noc3ccccc23)cc1	inactive	10300 nM (active)	–	–
Cc1cc(-c2cc(O)ccc2Cl)cc2nnc(Nc3ccc(OCCN4CCCC4)cc3)nc12	1840 nM (active)	1840 nM (active)	–	–
CC(=O)c1ccc2c(c1)N(CCCN1CCC(CCO)CC1)c1ccccc1S2	26600 nM (active)	18800 nM (active)	–	–
CC1(C)S[C@@H]2[C@H](NC(=O)[C@H](NC(=O)N3CCN(S(C)(=O)=O)C3=O)c3ccccc3)C(=O)N2[C@H]1C(=O)O	inactive	inactive	–	–
CC(c1c[nH]c2ccccc12)C(O)C(=O)O (configuration not stated)	inactive	inactive	–	–
CC(C)(N)c1cc(C(=O)N[C@@H]2CCc3ccc(Oc4ccnc5c4CCC(=O)N5)cc3C2)cc(C(F)(F)F)c1	920 nM (active)	1300 nM (active)	–	–
